# Measured values reported in publication PMC4336329 (PLoS ONE, 2015).
# Hit rate of the full screen: of about 310,000 compounds, about 14,000 (4.5%) showed an effect of 50% or more. The effect is printed as a negative number. The sample holds strong results, similar compounds and a random draw of the others, so the mix is not that of the screen.
# Target: human ether-à-go-go-related gene (hERG) potassium channel (human, UniProt Q12809)
# Assay: primary screen, population patch clamp on CHO cells stably expressing hERG; higher = less effect of the substance
# 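Also: peak tail current of the secondary pulse compared with the same well before compound.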
# Sequence of human ether-à-go-go-related gene (hERG) potassium channel (Q12809 whole entry, looked up): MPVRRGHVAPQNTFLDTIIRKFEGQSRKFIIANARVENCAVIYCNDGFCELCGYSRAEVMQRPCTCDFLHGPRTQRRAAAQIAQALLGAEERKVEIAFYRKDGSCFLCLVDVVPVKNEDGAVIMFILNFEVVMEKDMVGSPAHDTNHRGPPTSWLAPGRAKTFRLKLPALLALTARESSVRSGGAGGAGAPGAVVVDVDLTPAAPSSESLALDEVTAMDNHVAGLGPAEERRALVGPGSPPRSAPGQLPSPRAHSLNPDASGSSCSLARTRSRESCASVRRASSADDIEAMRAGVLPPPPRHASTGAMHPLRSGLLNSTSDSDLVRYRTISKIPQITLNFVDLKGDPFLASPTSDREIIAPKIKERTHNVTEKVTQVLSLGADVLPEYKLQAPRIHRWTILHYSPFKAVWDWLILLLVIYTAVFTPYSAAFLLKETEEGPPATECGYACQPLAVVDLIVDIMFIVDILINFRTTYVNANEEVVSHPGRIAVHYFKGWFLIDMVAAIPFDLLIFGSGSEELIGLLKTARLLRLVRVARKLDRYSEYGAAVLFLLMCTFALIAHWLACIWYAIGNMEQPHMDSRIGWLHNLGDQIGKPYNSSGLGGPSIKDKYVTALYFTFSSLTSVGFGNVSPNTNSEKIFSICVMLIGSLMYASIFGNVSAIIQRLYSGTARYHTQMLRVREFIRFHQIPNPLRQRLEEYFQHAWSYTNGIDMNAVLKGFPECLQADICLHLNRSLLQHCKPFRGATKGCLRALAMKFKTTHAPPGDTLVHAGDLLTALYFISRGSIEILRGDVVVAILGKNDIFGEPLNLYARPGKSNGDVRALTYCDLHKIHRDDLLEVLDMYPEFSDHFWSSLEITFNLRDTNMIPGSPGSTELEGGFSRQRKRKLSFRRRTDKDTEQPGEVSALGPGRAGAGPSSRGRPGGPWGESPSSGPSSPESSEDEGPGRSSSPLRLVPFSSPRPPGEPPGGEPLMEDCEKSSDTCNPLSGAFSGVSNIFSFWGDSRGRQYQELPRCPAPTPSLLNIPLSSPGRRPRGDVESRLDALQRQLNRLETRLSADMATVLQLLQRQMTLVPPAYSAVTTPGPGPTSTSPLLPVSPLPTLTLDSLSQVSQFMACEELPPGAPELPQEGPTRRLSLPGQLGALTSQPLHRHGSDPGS
row,Structure (SMILES),"hERG current change (%, negative = inhibition) at 10uM"
1,N#Cc1ccc(OCc2nnc(SCC(=O)c3ccccc3)n2-c2ccccc2)cc1,-40.8%
2,COCCn1c(=O)[nH]c2cc(C(=O)NCCN3CCN(c4cccc(Cl)c4)CC3)ccc2c1=O,12.8%
3,CCC(C)[C@H]1CNC(=O)C(=O)N1CCCc1cc(OC)c(OC)c(OC)c1 (some centres unmarked),9.16%
4,Cc1ccc(O)c(N=NC2=C(O)CC(C)(C)CC2=O)c1,3.16%
5,CC1(C)CC(NC(=O)Nc2ccc([N+](=O)[O-])cc2)CC(C)(C)N1,9.76%
6,O=C(Nc1ccc2c(c1)CCC2)Nc1ccccc1F,-61.6%
7,COc1ccc(Oc2ccccc2/C=N/O)cc1,4.99%
8,CCC1CSC(Nc2ccc(C(=O)/C=C/c3cccc(C)c3)cc2)=N1 (centres unmarked),14.4%
9,O=C(CSc1nnc(-c2ccco2)n1Cc1ccco1)NCc1ccccc1,-50.8%
10,O=C(Cn1nnc(-c2ccccc2)n1)NNC(=O)c1cccc([N+](=O)[O-])c1,26.3%
11,Cc1ccc2c(c1)sc1nc(=O)n(-c3ccc(Cl)cc3)c(=O)n12,6.6%
12,CCc1ccccc1NC(=S)N(CCc1ccncc1)C(C)C,-29.6%
13,CCC(C)NC(=O)CS(=O)Cc1nc(-c2cccc(OC)c2)oc1C (centres unmarked),2.84%
14,CC1(c2ccccc2)CC(C)(C)N2C(=O)/C(=C3\SC(=S)NC3=O)c3cccc1c32 (centres unmarked),-0.561%
15,O=C(CN(Cc1ccco1)C(=O)CNS(=O)(=O)c1ccc(F)cc1)NCc1ccccc1,-28.4%
16,O=P(O)(O)O.c1ccc(CSCCc2ccncc2)cc1,-5.48%
17,COC(=O)c1cccc(S(=O)(=O)N2CCC(n3nnc4cc(F)ccc43)CC2)c1,-34.3%
18,COc1ccc(-c2nnc(SCC(=O)c3cccs3)o2)cc1,-8.4%
19,FC(F)(F)c1cccc(-c2noc(CN3CCOCC3)n2)c1,6.74%
20,COc1ccc(-c2nn(-c3ccccc3)cc2CN(C)CCn2ccnc2C)c(F)c1,-57.6%
21,COc1cc(C)ccc1OCCCCN1CC(C)OC(C)C1.O=C(O)C(=O)O (centres unmarked),-9.65%
22,O=C(N/N=C\c1ccccn1)c1ccccc1O,11%
23,CN1C(=O)C(C2c3ccccc3C(=O)N2Cc2ccccc2)C(=O)N(C)C1=O (centres unmarked),3.38%
24,C[C@H](NC(=O)N1C[C@H]2C[C@@H](C1)c1cccc(=O)n1C2)C(=O)Nc1cccc(F)c1,2.4%

row,Structure (SMILES),"hERG current change (%, negative = inhibition) at 10uM"
1,COc1ccc(Br)cc1CN1CCN(C(=O)c2ccc(OC)c(OC)c2)CC1.O=C(O)C(=O)O,-38.1%
2,COc1ccc(NC(=S)Nc2ccc3cn[nH]c3c2)cc1,-11.9%
3,C(=N\Nc1nc(-c2ccccn2)nc2ccccc12)/c1ccccc1,12.3%
4,CC(C)(C)OC(=O)N1CCC(c2c(C(=O)N3CCN(C4CCCCC4)CC3)cnn2-c2ccc(F)cc2)CC1,-55.5%
5,COCCn1nnnc1CN1CCC(NC(=O)Nc2cccc(OC)c2)CC1,8.3%
6,Cc1ccc2c(CN3CCOCC3)cc(=O)oc2c1C,0.23%
7,O=C(O)CCC1=C2c3ccccc3CCN2C(=O)CC1,9.77%
8,CCN(CC(=O)Nc1ccc2c(c1)OCCO2)CC(=O)Nc1ccc2c(c1)OCO2,28%
9,CS(=O)(=O)N1CCN(c2ccccc2NC(=O)c2ccc([N+](=O)[O-])o2)CC1,-25.2%
10,COc1ccccc1N1CCN(CCCCCCOc2ccc(F)cc2)CC1,-67.2%
11,Cc1cc(N2CCCC(C(=O)Nc3ccc4c(c3)CCC4)C2)n2ncnc2n1 (centres unmarked),-57.2%
12,Cc1ccc(C(=O)NC(C)(COc2nonc2C)COc2nonc2C)cc1,-40%
13,COC(=O)c1ccc(C(c2c(N)n(Cc3ccccc3)c(=O)n(C)c2=O)N2CCOCC2)cc1 (centres unmarked),-57.9%
14,CCOC(=O)C1CCN(C(=O)COC(=O)Cc2ccc(Cl)cc2)CC1,-22.7%
15,Cc1nn(-c2ccccc2)c(C)c1/C=C/C(=O)OCC(=O)Nc1ccc(S(N)(=O)=O)cc1,13.1%
16,CN1CCN(/N=C/c2nc(-c3ccccc3Cl)n3ccccc23)CC1,-34.1%
17,COc1ccccc1N1CCN(CC(O)COc2ccc(S(=O)(=O)N3CCOCC3)cc2)CC1.Cl (centres unmarked),-4.3%
18,C/C(=N/NS(=O)(=O)c1cccc([N+](=O)[O-])c1)c1c[nH]c2ccccc12,13%
19,COc1ccc(Nc2nnc(-c3ccc(O)cc3)c3ccccc23)cc1,-64.8%
20,O=C(CN1C(=O)c2ccccc2C1=O)Nc1ccccc1,-0.118%
21,Cc1cc(N2C(=O)C(O)=C(C(=O)c3ccco3)C2c2ccc(Cl)cc2)no1 (centres unmarked),-6.77%
22,N#Cc1nc(COc2ccccc2F)oc1NCCCn1ccnc1,-42.5%
23,O=c1cc(CSc2nc(NCc3ccccc3)c3ccccc3n2)nc2ccc(Cl)cn12,-59.3%
24,O=S(=O)(NCc1ccc2c(c1)OCO2)c1cccc(S(=O)(=O)N2CCOCC2)c1,10.6%

row,Structure (SMILES),"hERG current change (%, negative = inhibition) at 10uM"
1,O=C(NCCN1CCOCC1)/C(=C\c1ccc(Br)cc1)NC(=O)c1cccs1,-67.4%
2,CCC1CCCCN1CC(=O)c1c(C)[nH]c2cc(C)ccc12 (centres unmarked),-27.7%
3,O=C(CSc1ccsc1[N+](=O)[O-])NCCc1ccccc1,2.6%
4,Cc1ccc(C(=O)C2CCN(CC(=O)Nc3ccc(N(C)C)cc3)CC2)cc1,-36.4%
5,CCCCN(C)CCNC(=O)CN1C(=O)CSc2ccc(S(=O)(=O)N3CCOCC3)cc21,2.2%
6,COc1ccccc1C(CCNCc1ccccc1)c1ccc(OC(C)C)cc1 (centres unmarked),-59.3%
7,COc1ccc(S(=O)(=O)NCC(=O)N(CC(=O)NCc2ccccc2)Cc2ccco2)cc1,-17%
8,COc1ccc(C(=O)N2CCN(C)C(=O)[C@@H]2C)cc1OC1CCN(C(C)=O)CC1,12.6%
9,O=C(NC1CCCCC1)C1COc2ccccc2O1 (centres unmarked),-7.19%
10,CCOC(=O)c1c(CN(CC)CC)n(-c2ccccc2)c2ccc(O)cc12,-66.7%
11,CN(CCOc1ccccc1)C(=O)C1CCC(=O)N(CCCN2CCCC2=O)C1 (centres unmarked),27.5%
12,Cc1c(C(=O)NC2=NCCS2)oc2ccccc12,-25.4%
13,CCn1c(C(=O)N2CCC(C(=O)N3CCN(c4ccccn4)CC3)CC2)cc2sccc21,-60.5%
14,COc1ccc(N=N/C(C(C)=O)=C(/C)O)cc1,-24.5%
15,COc1cccc(CN2CCCC(C(=O)c3ccc4c(c3)OCO4)C2)c1O (centres unmarked),-65.5%
16,CCOC(=O)Nc1ccc2c(c1)N(C(=O)N(C)C)c1ccccc1CC2,-6.99%
17,CN(C)S(=O)(=O)c1ccc(N2CCCC2)c(C(=O)NC2CCC(O)CC2)c1 (centres unmarked),13.2%
18,CC1=C(C(=O)NC2CC(C)(C)Cc3c2cnn3-c2ccc(C)cc2)OCCO1 (centres unmarked),3.64%
19,O=C(CCn1c(=O)[nH]c2ccccc2c1=O)NCCCN1CCN(c2cccc(Cl)c2)CC1,-65.4%
20,Cc1ccc(C2(C)NC(=O)N(CC(=O)N3CCN(S(=O)(=O)c4ccc(Cl)s4)CC3)C2=O)cc1 (centres unmarked),-58%
21,O=C(Cc1sc(-c2ccccc2Cl)nc1-c1ccccc1)Nc1ccccc1,11.3%
22,c1cnc(N2CCSCC2)nc1,0.773%
23,O=C(Nc1ccc(N2CCN(Cc3ccccc3)CC2)cc1)c1cccnc1,-14.4%
24,CC1(C)C(c2ccccc2)=NC(c2cccnc2)=[N+]1[O-],14.8%

row,Structure (SMILES),"hERG current change (%, negative = inhibition) at 10uM"
1,CCCn1c(C)c(C(=O)OCC)c(O)c(-c2ccccc2)c1=O,19.5%
2,COCCn1c(SCC(=O)Nc2cc(C)nn2-c2ccccc2)nnc1-c1ccncc1,-37.7%
3,O=C(c1ccc(CN2CCc3ccccc3C2)cc1)N1CCN(c2ccccc2)CC1,-46.3%
4,CCCCN1C(=O)c2ccc(C(=O)Nc3c(N)n(CCCC)c(=O)n(C)c3=O)cc2C1=O,-51.9%
5,CCOC(=O)C(=NC(C)CC)NNc1cccc(C(F)(F)F)c1 (centres unmarked),-1.86%
6,CCC(C)NC(=O)COc1ccccc1[N+](=O)[O-] (centres unmarked),16%
7,O=C(CCCN1C(=O)C2CCCCN2C1=O)N1CCN(c2ccc([N+](=O)[O-])cc2)CC1 (centres unmarked),-74.7%
8,CC(c1ccccc1)C1C(C#N)=C(N)OC2=C1C(=O)CCC2 (centres unmarked),-6.39%
9,COc1ccccc1C(=O)NCCC(=O)N1CCCCCCC1,4.61%
10,COCCCNC(=O)c1ccc2c(c1)ncn2-c1ccccc1OC,-1.73%
11,COc1cccc(N2CCN(c3ccc(N4C(=O)CCC4=O)cc3[N+](=O)[O-])CC2)c1,13.7%
12,COc1ccccc1C(=O)CSc1nccn1C,-11.1%
13,CC(/C=N\NC(=O)CN1CCN(Cc2ccccc2)CC1)=C\c1ccco1,-53.6%
14,O=C(Nc1ccc2c(c1)OCCO2)C1CCN(C(=O)c2ccc([N+](=O)[O-])cc2)CC1,-65.6%
15,CSc1ncccc1C(=O)OCC(=O)N(CC(C)C)C1CCS(=O)(=O)C1 (centres unmarked),-0.0479%
16,COc1ccccc1N1CCN(CC(=O)Nc2cccc(F)c2)CC1,-28.1%
17,Cc1oc2cc(O)ccc2c(=O)c1Oc1ccccc1,-10.2%
18,O=C(c1ccccc1)c1ccc(-c2ccc(O)cc2)cc1,10.1%
19,Brc1ccc2c(c1)C(C1=NCCN1)c1ccccc1CS2.O=C(O)/C=C\C(=O)O (centres unmarked),-20.3%
20,Cn1c(Cn2nnc3ccccc32)nnc1SCC(=O)N1c2ccccc2CCc2ccccc21,-23.6%
21,C[C@H]1CN=C(Nc2ccccc2)N1CCC1CCCC1,-10.6%
22,Cc1cc(N2CCOCC2)n2ncc(-c3ccccc3)c2n1,-18.5%
23,FC(F)(F)c1ccc(N2CCOCC2)c(Nc2nc3ccccc3n3cnnc23)c1,7.53%
